Bioassay records deposited in PubChem by National Center for Advancing Translational Sciences (NCATS).
VP16 counter: Gal4-VP16 reporter inhibition counter-screen; Drosophila S2 Gal4-VP16 UAS-luciferase, luminescence, 20 h; Potency, µM (top dose mostly 53.6 µM), inactives show at the highest dose activity, negative = inhibition, hits mostly inhibitors; 310,000 tested, 3.5% active;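 also: Gal4-VP16 expression switched on by copper sulfate through the metallothionein promoter; % is scaled to controls: 0 for no effect and ±100 for the full control effect; nearly all actives have a fitted effect of over 50% in size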
RORgamma inh: inhibitors of mouse ROR gamma transcriptional activity; P51450; Drosophila S2 Gal4-RORgamma UAS-luciferase reporter, 20 h; Potency, µM (doses to about 53.6 µM), for the others: at the highest dose activity change, negative = inhibition, hits mostly inhibitors; 310,000 tested, 5.4% active; AID 2551; also: % is scaled to controls: 0 for no effect and ±100 for the full control effect; nearly all actives have a fitted effect of over 60% in size
Target sequence (P51450 whole entry, looked up, the tested form may be a part): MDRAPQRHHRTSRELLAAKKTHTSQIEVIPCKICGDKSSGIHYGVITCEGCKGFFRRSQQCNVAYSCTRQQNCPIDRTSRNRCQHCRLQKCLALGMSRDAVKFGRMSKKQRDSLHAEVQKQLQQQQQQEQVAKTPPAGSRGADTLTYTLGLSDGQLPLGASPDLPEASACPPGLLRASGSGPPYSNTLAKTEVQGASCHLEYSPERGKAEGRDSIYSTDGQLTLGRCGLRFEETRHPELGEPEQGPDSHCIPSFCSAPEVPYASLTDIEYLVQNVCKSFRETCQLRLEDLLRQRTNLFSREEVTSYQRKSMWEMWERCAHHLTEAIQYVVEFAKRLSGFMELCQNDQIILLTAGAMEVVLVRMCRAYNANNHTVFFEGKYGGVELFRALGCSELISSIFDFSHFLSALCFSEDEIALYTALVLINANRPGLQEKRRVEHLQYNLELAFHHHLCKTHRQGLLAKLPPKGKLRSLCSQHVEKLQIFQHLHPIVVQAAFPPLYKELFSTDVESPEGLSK
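Read-out: Photinus luciferase luminescence; inhibitors lower reporter signal. Insect Schneider cells with Gal4-ROR gamma fusion under metallothionein promoter, UAS reporter; 700 uM final copper sulfate induction, 20 hr, ambient temperature.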
uPA surface inh: inhibitors of cell surface uPA generation; cell surface uPA generation assay, qHTS; Potency, µM (series often up to 38.3 µM), inactives show top-dose activity change, negative = inhibition, most hits filed as inhibitors; 330,000 tested, 0.31% active; AID 540303; active = well fitted inhibition curve with a large enough effect; inconclusive = small, poorly fitted or top-dose-only effect; inactive = no such curve, though single readings can be large or run the other way; tested in mouse RAW 264.7 cells; also: % is scaled to controls: 0 for no effect and ±100 for the full control effect; nearly all actives have a fitted effect of over 55% in size
Mito fusion act: inhibitors of mitochondrial division or activators of mitochondrial fusion | S. cerevisiae fusion-defective mutant growth rescue, CellTiterGlo 48 h | 320,000 tested, 0.23% active | Potency, µM (series often up to 46.1 µM), for inactives: top-dose growth rescue (activation), most hits filed as activators; also: % of control where 0% means no effect; nearly all actives have a fitted effect of over 45% in size
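Growth-rescue viability read-out: after 48 h at the non-permissive 37C in glycerol/ethanol YPEG, yeast mitochondrial fusion mutants are measured by CellTiterGlo luminescence; compounds (23 nl pinned per well) restoring growth score as division inhibitors or fusion activators.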
Integrin act MD: activates integrin-mediated alleviation for muscular dystrophy; 350,000 tested, 0.064% active; AID 624291; Potency, µM (series often up to 38.3 µM), inactives show at the highest dose activation, actives largely listed as activators; alpha7betagal myoblasts, beta-gal FDG fluorescence, 48 h;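 also: 100% = response of the positive control SU9516; nearly all actives have a fitted effect of over 60% in size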
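alpha7betagal+/- myoblasts (passage 13, 250/well) treated 48 h at 37C with compounds at 1:260 dilution of DMSO stock. Lysed, then beta-galactosidase activity read as FDG fluorescence (ex 480/em 540) after 30 min, with pre-read for autofluorescence.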
Chronic BCR inh: inhibitors of chronic active B-cell receptor signaling | AID 493014 | ABC-DLBCL IkBa-CBG/CBR reporter, luminescence ratio, 4 h | 340,000 tested, 0.05% active | Potency, µM (doses to about 46.1 µM), for the others: top-dose activity change, negative = inhibition, actives largely listed as inhibitors; active = well fitted inhibition curve with a large enough effect in the signal ratio, with a control signal flat, not every such curve was filed as active; inconclusive = small, poorly fitted or top-dose-only effect, or effect the other way, or a change in a side signal; the % refers to the signal ratio;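 also: plate controls were basal doxycycline-induced cells for no effect and cells given 10 µM MG132 for full effect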
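Concentration-response series (up to 46 uM) were applied to TMD8 dual-reporter cells for 4 h at 37C with doxycycline. Green/red ratio, after filter-overlap correction, defined %Activity; red signal alone was normalised to basal cells and zero luminescence.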
An asterisk follows results filed as active; ? = inconclusive; nt = no result given; [ ] = another dose, or the depositor's remark. An excerpt weighted towards active compounds, which were near 5.5% of everything screened. Unless noted, calls follow the shape of the dose curve; as a rule, active = well fitted curve in the direction sought with a large enough effect; inconclusive = small, poorly fitted or top-dose-only effect, or another doubt; inactive = no such curve, though single readings can be large; an effect the other way counts as inactive or inconclusive. Potency is read from the fitted curve at half-maximal effect.

SMILES | VP16 counter | RORgamma inh | uPA surface inh | Mito fusion act | Integrin act MD | Chronic BCR inh
CCOC(=O)C(C(=O)Nc1cccc(C)n1)C1CCCCC1 (centres undefined) | 9.4% | -4.9% | 0.4% | 3.9% | 19.1% | ?
S=C(Nc1ccccn1)NC1CCCCC1 | 5.01µM* | 2µM* | -0.2% | 0.3% | -6.9% | ?
Cc1ccc(N2Cc3ccccc3C2=O)cc1 | ? | ? | 8.91µM* | -3.6% | 7.2% | -1.1%
O=C(Cc1ccccc1)NC(=S)Nc1cccc(C(F)(F)F)c1 | 12.6µM* | 7.08µM* | 1.1% | -14.2% | 20.3% | 12.2%
Cc1cccc(CN2CCC(C(=O)Nc3cccc(-c4cscn4)c3)CC2)n1 | -16.0% | -9.5% | -10.1% | -9.0% | 0.0% | 1.3%
CC1(C)CC2CC(C)(CN2S(=O)(=O)c2cccc(C(=O)OCC(N)=O)c2)C1 (centres undefined) | nt | nt | -0.5% | -0.2% | 2.9% | -7.3%
CCCCCCCCCCCCCC(=O)N[C@H](C)[C@@H](O)c1ccccc1 | 3.1% | -7.8% | nt | nt | nt | nt
CC[Si](CC)(CC)O[C@H]([C@@H](C)COCOC)[C@@H](C)COCc1ccc(OC)cc1 | -4.5% | 16.6% | nt | nt | nt | nt
CCC(C)c1ccccc1NC(=O)COC(=O)c1ccc2[nH]c3c(c2c1)CCCC3 (centres undefined) | 20µM* | 5.6% | -8.0% | 13.3% | -48.4% | ?
CC1=CC(c2ccccc2)n2ncnc2N1 (centres undefined) | nt | nt | -5.1% | nt | 13.9% | nt
Cn1c(=O)c(C(=O)NNC(=O)c2ccccc2Br)c(O)c2ccccc21 | ? | 20µM* | -0.1% | 1.8% | -1.0% | ?
COc1ccc(C(=O)NC(=S)NCc2cccnc2)cc1Cl | ? | 11.2µM* | -0.4% | -5.9% | -26.0% | -22.5%
C/C(=C\C(=O)Nc1nccs1)c1ccccc1 | 11.2µM* | 8.91µM* | -21.7% | -7.3% | 15.8% | nt
COc1ccc2[nH]c(-c3ccccc3)cc(=O)c2c1 | -26.2%[96.6 µM] | ? | nt | nt | nt | nt
Cc1ccc(NC(=O)c2nc(S(=O)(=O)Cc3ccccc3C)ncc2Cl)cc1C | 5.01µM* | ? | -3.1% | -37.2% | -39.6% | ?
C(=C\c1nccc2c1[nH]c1ccccc12)/c1ccccc1 | 3.98µM* | 1.58µM* | -1.7% | ? | -50.3% | ?
CCOC(=O)C1=C(C)NC(=S)NC1c1ccco1 (centres undefined) | -4.2% | -38.9% | -15.2% | -2.3% | -15.8% | 19.0%
Cc1cc(NC(=O)COC(=O)C2CCN(S(=O)(=O)c3ccccc3)CC2)c([N+](=O)[O-])cc1C | 5.7% | -2.7% | -0.6% | 3.6% | 25.8% | 0.4%
O=C(NC(=S)Nc1ccccc1N1CCCC1)c1cccs1 | 15.8µM* | 4.47µM* | -11.4% | 2.5% | -32.3% | 19.6%
CC12CC3(C)CC(C)(C1)CC(C(=O)NC1=NCCS1)(C2)C3 | nt | nt | 3.6% | nt | 5.4% | nt
O=C(Oc1c(CN2CCOCC2)cc(Cl)c2cccnc12)c1ccccc1 | 5.01µM* | 1.78µM* | -9.5% | 4.1% | -46.2% | ?
O=C(Nc1ccc(Br)cc1)C1CCCC1 | 1.2% | -21.2% | 3.3% | 4.0% | 14.3% | -3.1%
Cc1ccsc1/C=N/NC(=O)c1nnn(-c2nonc2N)c1-c1ccc2c(c1)OCO2 | ? | 10µM* | 7.2% | -0.6% | -1.2% | ?
Fc1ccc(C2C3=C(Nc4ncnn42)c2ccccc2OC3c2ccncc2)cc1 (centres undefined) | -0.4% | -19.3% | 1.4% | 0.9% | -10.0% | ?
O=C(CC1CCCC1)N1CCN(S(=O)(=O)c2ccccc2)CC1 | nt | nt | 8.1% | 5.9% | ? | 3.7%
